Reference: PubChem BioAssay (NCATS)
Records with an inconclusive call do not appear. Calls of active or inactive are those of the source. Calls follow the shape of the dose curve; as a rule, active = well fitted curve in the direction sought with a large enough effect; inconclusive = small, poorly fitted or top-dose-only effect, or another doubt; inactive = no such curve, though single readings can be large; an effect the other way counts as inactive or inconclusive.

Experiments:
[1] = P-glycoprotein substrates identified in KB-8-5-11 adenocarcinoma cell line, qHTS therapeutic library screen (AID 1346987); conditions: KB-8-5-11 (P-gp overexpressing) viability, CellTiter-Glo, 72 h; series mostly up to 44.5 µM; also: nearly all actives have a fitted effect of over 65% in size
Summary of the method: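 KB-8-5-11, a colchicine-selected P-gp-overexpressing KB-3-1 subline, was grown without colchicine for the assay. Cells were seeded at 500 cells/well, dosed in concentration-response and incubated 72 h at 37 degree C, 5% CO2. Viability was read by CellTiter-Glo luminescence.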

[2] = NS1 protein of Zika virus - qHTS assay to identify small molecule inhibitors in human HEK 293 cells (AID 1347053); conditions: HEK293 ZIKV MR766 infection, NS1 TR-FRET, 24 h; series mostly up to 46.1 µM;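 also: plate controls were infected untreated cells for no effect and uninfected cells for full effect; nearly all actives have a fitted effect of over 55% in size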
Summary of the method: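 Following 20 h seeding, HEK 293 cells took compound, then 1 h later ZIKV MR766 (MOI = 0.5). Incubation ran 24 h at 37 C before TR-FRET detection of NS1; a drop in signal indicates inhibition.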

[3] = qHTS of pediatric cancer cell lines to identify multiple opportunities for drug repurposing: Primary screen for TC32 cells (AID 1347089); conditions: TC32 Ewing sarcoma viability, CellTiter-Glo luminescence, 48 h; series mostly up to 45.8 µM; also: % is scaled to controls: 0 for no effect and ±100 for the full control effect; nearly all actives have a fitted effect of over 60% in size
Summary of the method: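 A viability screen of TC32 cells was run over 48 h, with primary MIPE doses spanning 0.78 nM–46 µM and NPC doses 0.59 nM–46 µM. ATP luminescence (CellTiter-Glo) served as the read-out.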

[4] = qHTS of pediatric cancer cell lines to identify multiple opportunities for drug repurposing: Primary screen for DAOY cells (AID 1347090); conditions: DAOY medulloblastoma viability, CellTiter-Glo luminescence, 48 h; series mostly up to 46 µM;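 also: plate controls were DMSO for no effect and bortezomib for full effect; nearly all actives have a fitted effect of over 55% in size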
Summary of the method: (§1)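 Eight- or eleven-point concentration series, 48 h treatment at 37 degrees C in growth media; readout CellTiter-Glo luminescence. Potency and efficacy were taken from the concentration-response curves.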

[5] = qHTS of pediatric cancer cell lines to identify multiple opportunities for drug repurposing: Primary screen for SJ-GBM2 cells (AID 1347091); conditions: SJ-GBM2 viability, CellTiter-Glo luminescence, 48 h; series mostly up to 46 µM;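 also: plate controls were DMSO neutral control for no effect and bortezomib for full effect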
Summary of the method: as §1

[6] = qHTS of pediatric cancer cell lines to identify multiple opportunities for drug repurposing: Primary screen for SK-N-MC cells (AID 1347093); conditions: SK-N-MC viability, CellTiter-Glo luminescence, 48 h; series mostly up to 46 µM; also: potency is read from the fitted curve at half-maximal effect;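 as to activity change, negative = cytotoxic: plate controls were DMSO neutral control for no effect and bortezomib for full effect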
Summary of the method: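 Metabolically active cells were quantified by ATP-dependent luminescence (CellTiter-Glo, 15 min at room temperature) following 48 h treatment. Cells had been plated at 500-1,000 per well and settled for 5 h beforehand.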

[7] = qHTS of pediatric cancer cell lines to identify multiple opportunities for drug repurposing: Primary screen for NB-EBc1 cells (AID 1347095); conditions: NB-EBc1 neuroblastoma viability, CellTiter-Glo luminescence, 48 h; series mostly up to 46 µM; also: potency is read from the fitted curve at half-maximal effect;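 as to activity change, negative = cytotoxic: plate controls were DMSO neutral control for no effect and bortezomib for full effect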
Summary of the method: (§2)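 Readout: CellTiter-Glo luminescence, 48 h treatment. Controls DMSO (neutral) and bortezomib 2.3 µM final (positive). Potency and efficacy taken from primary-screen concentration-response curves.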

[8] = qHTS of pediatric cancer cell lines to identify multiple opportunities for drug repurposing: Primary screen for U-2 OS cells (AID 1347096); conditions: U-2 OS viability, CellTiter-Glo luminescence, 48 h; series mostly up to 46 µM;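 also: plate controls were DMSO wells for no effect and bortezomib positive control wells for full effect; nearly all actives have a fitted effect of over 50% in size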
Summary of the method: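 Cells (500-1,000/well) in growth media were settled 5 h at 37 degrees C, then given compounds for 48 h. Viability was read as CellTiter-Glo luminescence. Primary runs used MIPE at 11 points (0.78 nM-46 µM) and NPC at 8 points (0.59 nM-46 µM); follow-ups used 11 points.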

[9] = qHTS of pediatric cancer cell lines to identify multiple opportunities for drug repurposing: Primary screen for A673 cells (AID 1347092); conditions: A673 Ewing sarcoma viability, CellTiter-Glo ATP luminescence, 48 h; series mostly up to 46 µM; also: nearly all actives have a fitted effect of over 45% in size; also: potency is read from the fitted curve at half-maximal effect; as to activity change, negative = cytotoxic: % is scaled to controls: 0 for no effect and ±100 for the full control effect
Summary of the method: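 Titration-based qHTS on A673 cells: MIPE compounds spanned 11 points (0.78 nM to 46 µM final), NPC compounds 8 points (0.59 nM to 46 µM final). Viability after 48 h was measured by ATP luminescence.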

[10] = qHTS of pediatric cancer cell lines to identify multiple opportunities for drug repurposing: Primary screen for BT-37 cells (AID 1347094); conditions: BT-37 viability, CellTiter-Glo luminescence, 48 h; series mostly up to 57.3 µM;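 also: plate controls were DMSO for no effect and bortezomib for full effect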
Summary of the method: as §2

O=C(O)CN1C(=O)c2cccc3cccc(c23)C1=O
inactive: Potency [1] | Potency [2] | Potency [3] | Potency [4] | Potency [5] | Potency [6] | Potency [7] | Potency [8]

CCCc1c(OCCCCc2nn[nH]n2)ccc(C(C)=O)c1O
inactive: Potency [1] | Potency [2] | Potency [3] | Potency [4] | Potency [9] | Potency [6] | Potency [10] | Potency [7] | Potency [8]

N[C@@H](CSSC[C@H](N)C(=O)O)C(=O)O
inactive: Potency [1] | activity change, negative = inhibition [2] -26.2% [at 0.593 µM] | activity change, negative = cytotoxic [3] 5.9% [at 0.594 µM] | activity change, negative = cytotoxic [4] 14.8% [at 0.597 µM] | activity change, negative = cytotoxic [9] -1.55% [at 0.597 µM] | activity change, negative = cytotoxic [6] -7.24% [at 0.597 µM] | activity change, negative = cytotoxic [10] 3.9% [at 0.745 µM] | activity change, negative = cytotoxic [7] -0.714% [at 0.597 µM] | activity change, negative = cytotoxic [8] 6.12% [at 0.597 µM]

C[C@@H]1CC[C@@]2(OC1)O[C@H]1C[C@H]3[C@@H]4CC[C@H]5C[C@@H](O)CC[C@]5(C)[C@H]4CC(=O)[C@]3(C)[C@H]1[C@@H]2C
inactive: Potency [1] | activity change, negative = inhibition [2] -2.82% [at 4.81 µM] | activity change, negative = cytotoxic [3] 10.8% [at 4.81 µM] | activity change, negative = cytotoxic [4] 10.7% [at 4.84 µM] | activity change, negative = cytotoxic [5] 26.5% [at 4.84 µM] | activity change, negative = cytotoxic [10] 3.33% [at 6.03 µM] | activity change, negative = cytotoxic [7] 21.8% [at 4.84 µM] | activity change, negative = cytotoxic [8] 8.89% [at 4.84 µM]

O=C1OC(OC(=O)c2cccnc2Nc2cccc(C(F)(F)F)c2)c2ccccc21 (centres undefined)
inactive: Potency [1] | Potency [2] | Potency [3] | Potency [4] | Potency [5] | Potency [10] | Potency [7] | Potency [8]

NCC(=O)CCC(=O)O
inactive: Potency [1] | Potency [2] | Potency [3] | Potency [4] | Potency [10] | Potency [7] | Potency [8]

O=c1[nH]c(=O)c2[nH]c(=O)[nH]c2[nH]1
inactive: Potency [1] | activity change, negative = inhibition [2] -8.7% [at 9.2 µM] | activity change, negative = cytotoxic [3] -9.56% [at 9.17 µM] | activity change, negative = cytotoxic [4] -3.8% [at 9.22 µM] | activity change, negative = cytotoxic [5] 1.34% [at 9.22 µM] | activity change, negative = cytotoxic [10] 0.299% [at 11.5 µM] | activity change, negative = cytotoxic [7] -4.54% [at 9.22 µM] | activity change, negative = cytotoxic [8] -0.365% [at 9.22 µM]

CCN(CC)C(=O)Nc1ccc(OCC(O)CNC(C)(C)C)c(C(C)=O)c1 (centres undefined)
inactive: Potency [1] | Potency [2] | Potency [3] | Potency [4] | Potency [6] | Potency [10] | Potency [7] | Potency [8]

NS(=O)(=O)c1cc2c(cc1C(F)(F)F)NC(Cc1ccccc1)NS2(=O)=O (centres undefined)
inactive: Potency [1] | Potency [2] | Potency [3] | Potency [4] | Potency [5] | Potency [10] | Potency [7] | Potency [8]

O=C1O[C@H]([C@@H](O)CO)C(O)=C1O
inactive: Potency [1] | Potency [2] | Potency [3] | Potency [5] | Potency [9] | Potency [6] | Potency [10] | Potency [7] | Potency [8]

CCN(CC)CCSC(=O)C(c1ccccc1)c1ccccc1
active: Potency [9] 21.1 µM | Potency [7] 23.7 µM
inactive: Potency [1] | Potency [2] | Potency [3] | Potency [4] | Potency [10] | Potency [8]

C[C@@H]1CCN(C(=O)[C@H](CCCN=C(N)N)NS(=O)(=O)c2cccc3c2NC[C@H](C)C3)[C@@H](C(=O)O)C1
inactive: Potency [1] | Potency [2] | Potency [3] | Potency [4] | Potency [5] | Potency [10] | Potency [7] | Potency [8]

c1ccc2c(CC3=NCCN3)cccc2c1
inactive: Potency [1] | Potency [2] | Potency [3] | Potency [4] | Potency [5] | Potency [10] | Potency [7] | Potency [8]

CC1(C)OC(=O)NC1=O
inactive: Potency [1] | Potency [2] | Potency [3] | Potency [4] | Potency [9] | Potency [6] | Potency [10] | Potency [7] | Potency [8]

CCCCCCCCCCCCCCCCCCOCC(O)CO (centres undefined)
inactive: Potency [1] | Potency [2] | Potency [3] | Potency [4] | Potency [10] | Potency [7] | Potency [8]

Nc1ccc(S(=O)(=O)Nc2ccccc2)cc1
inactive: Potency [1] | Potency [2] | Potency [3] | Potency [4] | Potency [9] | Potency [10] | Potency [7] | Potency [8]

COc1ccc2c(c1)C(=O)N(CCc1ccc(S(=O)(=O)NC(=O)NC3CCCCC3)cc1)C(=O)C2(C)C
inactive: Potency [1] | Potency [2] | Potency [3] | Potency [4] | Potency [5] | Potency [10] | Potency [7] | Potency [8]

Cc1c(Cl)cccc1Nc1ccccc1C(=O)O
inactive: Potency [1] | Potency [2] | Potency [3] | Potency [4] | Potency [5] | Potency [10] | Potency [8]
active: Potency [6] 18.8 µM

Nc1ccc(S(=O)(=O)NC(=O)c2ccccc2)cc1
inactive: Potency [1] | Potency [2] | Potency [3] | Potency [4] | Potency [9] | Potency [10] | Potency [7] | Potency [8]
